In the supplement of paper PMC6555819:

Experiments:
Assay in all cases: PBM binding z-score (relative to random genomic background probes); higher = stronger binding; sequences stand for … in GC…GCGATTGACAGCGTAGAATGAAGG
[1] = test system: FXR:RXRa (NR concentration 270 nM, RXRa partner concentration 90 nM)
In short: (§1)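 Scanned fluorescence from custom Agilent 4×180K protein-binding microarrays was regression-normalized. Binding z-scores use random background probes as reference. Ligand-free nuclear receptor dimers were incubated on the arrays for 1 h and detected with antibodies against each partner (one per run).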

[2] = test system: LXRa:RXRa (NR concentration 270 nM, RXRa partner concentration 90 nM)
In short: as §1

[3] = test system: LXRa homodimer (NR concentration 270 nM)
In short: as §1

[4] = test system: LXRb:RXRa (NR concentration 270 nM, RXRa partner concentration 90 nM)
In short: as §1

[5] = test system: LXRb homodimer (NR concentration 270 nM)
In short: as §1

[6] = test system: PPARa:RXRa (NR concentration 270 nM, RXRa partner concentration 90 nM)
In short: as §1

[7] = test system: PPARg:RXRa (NR concentration 180 nM, RXRa partner concentration 90 nM)
In short: as §1

[8] = test system: PPARg:RXRa 270nM:90nM, anti-RXR (NR concentration 270 nM, RXRa partner concentration 90 nM)
In short: as §1

[9] = test system: PPARg:RXRa 30nM:10nM, anti-RXR (NR concentration 30 nM, RXRa partner concentration 10 nM)
In short: as §1

[10] = test system: PPARg:RXRa 90nM:30nM, anti-RXR (NR concentration 90 nM, RXRa partner concentration 30 nM)
In short: as §1

[11] = test system: PPARg:RXRa DBDmut IVT, anti-RXR (DBD mutation: RXRa K156A/R161A, NR concentration 270 nM, RXRa partner concentration 90 nM)
In short: as §1

[12] = test system: PPARg:RXRa IVT, anti-PPARg (NR concentration 270 nM, RXRa partner concentration 90 nM)
In short: as §1

[13] = test system: PPARg DBDmut:RXRa IVT, anti-PPARg (DBD mutation: PPARg1 K132A/R137A, NR concentration 270 nM, RXRa partner concentration 90 nM)
In short: as §1

[14] = test system: PPARg DBDmut IVT, anti-PPARg (DBD mutation: PPARg1 K132A/R137A, NR concentration 270 nM)
In short: as §1

[15] = test system: PPARg homodimer (NR concentration 180 nM)
In short: as §1

[16] = test system: PXR:RXRa (NR concentration 270 nM, RXRa partner concentration 90 nM)
In short: as §1

[17] = test system: PXR homodimer (NR concentration 270 nM)
In short: as §1

[18] = test system: RARa:RXR (NR concentration 270 nM, RXRa partner concentration 90 nM)
In short: as §1

[19] = test system: RARa homodimer (NR concentration 270 nM)
In short: as §1

[20] = test system: RARb:RXRa (NR concentration 270 nM, RXRa partner concentration 90 nM)
In short: as §1

| Sequence | PBM binding z-score [1] | PBM binding z-score [2] | PBM binding z-score [3] | PBM binding z-score [4] | PBM binding z-score [5] | PBM binding z-score [6] | PBM binding z-score [7] | PBM binding z-score [8] | PBM binding z-score [9] | PBM binding z-score [10] | PBM binding z-score [11] | PBM binding z-score [12] | PBM binding z-score [13] | PBM binding z-score [14] | PBM binding z-score [15] | PBM binding z-score [16] | PBM binding z-score [17] | PBM binding z-score [18] | PBM binding z-score [19] | PBM binding z-score [20] |
| --- | --- | --- | --- | --- | --- | --- | --- | --- | --- | --- | --- | --- | --- | --- | --- | --- | --- | --- | --- | --- |
| TATACAGGGTCATAGGCCAGAGTACGAATGTCGA | 6.89 | 6 | 1.98 | 4.45 | 1.7 | 5.81 | 7.21 | 6.45 | 3.76 | 5.8 | 2.32 | 4.47 | 2.52 | 2.28 | 2.09 | 4 | 0.517 | 5.18 | 1.43 | 4.25 |
| TTACCAAGGTGTAGGTCGTTGATCCCTCTGTAGA | 0.674 | 1.15 | 0.0593 | 0.801 | -0.638 | 0.814 | -0.0136 | 1.68 | 0.61 | 1.52 | -0.191 | 0.759 | -0.595 | 0.0644 | 0.0452 | 0.444 | -0.501 | 0.688 | -0.329 | 0.379 |
| CCTCGGAGCACAGAAGGTCAGAGCTGTCCGCTTT | 1.68 | 2.17 | 0.231 | 1.21 | -0.905 | 1.97 | -0.336 | 0.536 | -1.06 | -0.433 | 0.355 | -0.108 | -1.25 | -1.67 | 1.34 | 1.87 | 0.017 | 2.1 | -0.245 | 2.62 |
| TCATATAGGTAATACAGGTAAAAGTCGGCATCTA | 1.15 | 1.13 | 0.377 | 0.915 | 0.455 | 1.48 | 1.61 | 2.58 | 4.14 | 3.49 | 4.07 | 2.77 | 1.1 | 1.94 | 1.08 | 0.705 | 0.364 | 0.922 | 1.47 | 0.572 |
| TAGCCTAGGTCACTGGGCCAGTATAGTACGCATC | 3.22 | 2.31 | -0.331 | 1.92 | -0.779 | 4 | 5.05 | 4.62 | 1.68 | 3.41 | 3.48 | 5.27 | 1.2 | 0.865 | 0.976 | 1.32 | -0.648 | 1.93 | -0.15 | 3.91 |
| CCAGACGGGTGAAAGGTAACTCAGTCTGGTACGC | 0.176 | 0.178 | -0.5 | 0.239 | -0.986 | 2.87 | 4.88 | 5.6 | 3.4 | 5.98 | 0.482 | 2.35 | -1 | -1.51 | 0.107 | 0.559 | -0.486 | 1.55 | -0.431 | 0.652 |
| ACTAGGAGGCCAAGGGTCACTCAAGATTAGTCCG | 2.82 | 3.11 | 0.119 | 2.83 | 0.0149 | 4.59 | 8.49 | 7.94 | 7.43 | 8.35 | 1.26 | 3.95 | -0.025 | -0.509 | 3.03 | 3.57 | 0.414 | 4.7 | 1.03 | 3.64 |
| GATATAGGGTCAAGGCCAGAGTACGCGTATTGAT | 7.01 | 4.58 | 0.271 | 3.91 | 0.188 | 5.82 | 6.29 | 6.2 | 3.04 | 5.65 | 4 | 4.64 | 1.73 | 1.98 | 3.01 | 4.14 | 0.146 | 4.91 | 1.13 | 4.62 |
| CCTACTGGGCCACGGAAGGTCATTGATTCAGTGA | 1.94 | 2.96 | 2.27 | 2.25 | -0.194 | 3.5 | 3.4 | 3.37 | 1.05 | 2.35 | 4.56 | 5.51 | -0.609 | -0.824 | 1.7 | 3.57 | 0.303 | 3.15 | 0.0822 | 3 |
| TCATATAGGTAAAGGGTGAAAGTCGGTGTGGTAA | 1.34 | 1.71 | 0.489 | 1.71 | 0.233 | 4.48 | 7.16 | 7.21 | 7.16 | 7.63 | 4.48 | 4.59 | 0.928 | 1.03 | 1.99 | 1.31 | 0.961 | 2.03 | 2.05 | 1.46 |
| CCGACTGAGGCAAGGTTACCATAACGCACAGCCA | 0.169 | 0.738 | -0.295 | 0.593 | -0.805 | 0.985 | 0.898 | 0.236 | -0.466 | 0.134 | -0.0464 | -0.0439 | -0.139 | -0.814 | 0.4 | 0.18 | -0.0704 | 0.645 | 0.194 | 0.904 |
| CCTGCTAGGTCCTGGTCAGCTAATCTACAGTATG | -0.334 | -0.452 | -0.575 | -0.318 | -1.07 | -0.283 | -0.294 | -0.442 | -0.574 | -0.403 | 0.239 | -0.294 | -1.02 | -0.479 | -0.652 | -0.461 | -0.864 | -0.0873 | -0.971 | 0.56 |
| TCATATAGGTAAACGCTAGGTGAAAGTCCGATCT | 1.11 | 0.968 | 0.15 | 0.833 | -0.0724 | 1.7 | 1.29 | 2.43 | 3.95 | 3.34 | 4.49 | 3.57 | 1.38 | 1.29 | 0.646 | 0.584 | 0.4 | 1.13 | 0.619 | 0.474 |
| TCGAGAAGGTTAGGGGCATTCAGAATGGCGTCGA | 0.95 | 0.839 | -0.359 | 1.38 | -0.293 | 1.83 | 0.297 | 1.19 | 2.23 | 1.43 | 1.15 | 0.162 | -1.01 | -0.967 | 0.818 | 0.866 | -0.0334 | 0.991 | 0.387 | 2.02 |
